Results from the supplement of paper PMC10811239.

System: LEGO organoid PTCC (PTEN-/-; TP53-/-; CDKN2A-/-; CDKN2B-/-)
Test: bioluminescence (viable cell) signal fold change after vs before treatment, normalised to DMSO (ratio); higher = more tumour cell growth / less inhibition
Details: 10 µM; treatment time 6 days
Method: (§1)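 Luc2-labelled iPSC-derived glioblastoma-like organoids (LEGOs, genotypes PT = PTEN-/-;TP53-/-, PTCC = plus CDKN2A/B-/-, PTN = plus NF1-/-) were treated with 10 uM drug for 6 days (applied every other day) at 37 C. Bioluminescence imaging was done before treatment and 2 days after the last dose. BLI signals were normalised to the DMSO control on the same day and then to the pre-treatment signal (N=3).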

SMILES	bioluminescence
Nc1cccc2c1C(=O)N(C1CCC(=O)NC1=O)C2=O (stereo not drawn) [Pomalidomide]	2.56
CCC1=C[C@@H]2CN(C1)Cc1c([nH]c3ccccc13)[C@@](C(=O)OC)(c1cc3c(cc1OC)N(C)[C@H]1[C@@](O)(C(=O)OC)[C@H](OC(C)=O)[C@]4(CC)C=CCN5CC[C@]31[C@@H]54)C2.O=C(O)[C@H](O)[C@@H](O)C(=O)O.O=C(O)[C@H](O)[C@@H](O)C(=O)O [Vinorelbine Tartrate]	1.06
CC(C)(Sc1cc(C(C)(C)C)c(O)c(C(C)(C)C)c1)Sc1cc(C(C)(C)C)c(O)c(C(C)(C)C)c1 [Probucol]	0.73
Cc1cn([C@H]2C=C[C@@H](CO)O2)c(=O)[nH]c1=O [Stavudine]	0.83
C[C@@](Cc1ccc(O)c(O)c1)(NN)C(=O)O.O [Carbidopa Hydrate]	0.96
CNCCC(Oc1ccc(C(F)(F)F)cc1)c1ccccc1.Cl (stereo not drawn) [Fluoxetine hydrochloride]	1.74
N[C@@H](CC(=O)O)C(=O)O [L-Aspartic acid]	1.1
Cl.CNCC\C=C1\c2ccccc2CCc2ccccc12 [Nortriptyline hydrochloride]	0.717
C[C@@H]1COCCN1c1cc(C2([S@](C)(=N)=O)CC2)nc(-c2ccnc3[nH]ccc23)n1 [Ceralasertib]	1.4
C[C@@H]1CCN(C(=O)CC#N)C[C@@H]1N(C)c1ncnc2[nH]ccc12 [Tofacitinib]	1.34

System: LEGO organoid PTN (PTEN-/-; TP53-/-; NF1-/-)
Test: as above
Details: 10 µM; treatment time 6 days
Method: as §1

SMILES	bioluminescence
COc1cc(Nc2c(C#N)cnc3cc(OCCCN4CCN(C)CC4)c(OC)cc23)c(Cl)cc1Cl [Bosutinib]	0.669
CN(C)CCCN1c2ccccc2CCc2ccccc21.Cl [Imipramine hydrochloride]	0.961
CC/C(=C(/CC)c1ccc(O)cc1)c1ccc(O)cc1 [Diethylstilbestrol]	2.47
N#Cc1ccc2[nH]cc(CCCCN3CCN(c4ccc5oc(C(N)=O)cc5c4)CC3)c2c1 [Vilazodone]	0.898
CO[C@H]1C[C@@H]2CC[C@@H](C)[C@@](O)(O2)C(=O)C(=O)N2CCCC[C@H]2C(=O)O[C@H]([C@H](C)C[C@@H]2CC[C@@H](OC(=O)C(C)(CO)CO)[C@H](OC)C2)CC(=O)[C@H](C)/C=C(\C)[C@@H](O)[C@@H](OC)C(=O)[C@H](C)C[C@H](C)/C=C/C=C/C=C/1C [Temsirolimus]	0.856
CCN(CC)CCNC(=O)c1cc(Cl)c(N)cc1OC [5-Chloro-2-methoxyprocainamide]	1.62
Cl.O=c1n(CCCN2CCN(c3cccc(Cl)c3)CC2)nc2ccccn12 [Trazodone hydrochloride]	0.985
COc1cc2c(cc1OC)C(=O)C(CC1CCN(Cc3ccccc3)CC1)C2.Cl (stereo not drawn) [Donepezil HCl]	0.746
Cc1nc2n(c(=O)c1CCN1CCC(c3noc4cc(F)ccc34)CC1)CCCC2O (stereo not drawn) [Paliperidone]	0.593
CN1CCN(CCCN2c3ccccc3Sc3ccc(C(F)(F)F)cc32)CC1.Cl.Cl [Trifluoperazine dihydrochloride]	1.23
O=C(O)Cc1ccccc1Nc1c(Cl)cccc1Cl [Diclofenac]	1.13
CCc1cc2c(cc1N1CCC(N3CCOCC3)CC1)C(C)(C)c1[nH]c3cc(C#N)ccc3c1C2=O [Alectinib]	0.961
CC(C(=O)O)c1cccc(C(=O)c2ccccc2)c1 (stereo not drawn) [Ketoprofen]	1.02
Nc1nc(NC2CC2)c2ncn([C@H]3C=C[C@@H](CO)C3)c2n1.Nc1nc(NC2CC2)c2ncn([C@H]3C=C[C@@H](CO)C3)c2n1.O=S(=O)(O)O [Abacavir sulfate]	1.95
COc1ccc2c(c1)c(CC(=O)O)c(C)n2C(=O)c1ccc(Cl)cc1 [Indometacin]	1.76
CO/N=C(\C(=O)N[C@@H]1C(=O)N2C(C(=O)[O-])=C(C[N+]3(C)CCCC3)CS[C@H]12)c1csc(N)n1.Cl.Cl.O [Cefepime Dihydrochloride Monohydrate]	1.59
CCC(C)(C)C(=O)O[C@H]1C[C@@H](C)C=C2C=C[C@H](C)[C@H](CC[C@@H]3C[C@@H](O)CC(=O)O3)[C@H]21 [Simvastatin]	0.364
Cl.OC(CCN1CCCCC1)(c1ccccc1)C1CCCCC1 (racemic) [DL-trihexyphenidyl hydrochloride]	0.496
Cl.NC12CC3CC(CC(C3)C1)C2 [Amantadine hydrochloride]	3.32

SMILES	bioluminescence
C[C@H]1[C@H](NC(=O)/C(=N\OC(C)(C)C(=O)O)c2csc(N)n2)C(=O)N1S(=O)(=O)O [Aztreonam]	1.4
CN(C)CC(c1ccc(O)cc1)C1(O)CCCCC1.O=C(O)CCC(=O)O (stereo not drawn) [Desvenlafaxine succinate hydrate]	0.536
CNCC[C@@H](Oc1ccccc1C)c1ccccc1.Cl [Atomoxetine hydrochloride]	1.97
Nc1nc(Cl)nc2c1ncn2[C@H]1C[C@H](O)[C@@H](CO)O1 [Cladribine]	1.05
O.O.O.O.O.O.O.O=C1CN(/N=C/c2ccc(-c3ccc([N+](=O)[O-])cc3)o2)C(=O)[N-]1.O=C1CN(/N=C/c2ccc(-c3ccc([N+](=O)[O-])cc3)o2)C(=O)[N-]1.[Na+].[Na+] [Dantrolene sodium hemiheptahydrate]	2.84
N=C(N)NCCCC[C@@H]1NC(=O)CCSSC[C@@H](C(N)=O)NC(=O)[C@@H]2CCCN2C(=O)[C@H](Cc2c[nH]c3ccccc23)NC(=O)[C@H](CC(=O)O)NC(=O)CNC1=O [Eptifibatide]	0.917
N[C@@H](Cc1ccc(O)c(O)c1)C(=O)O [Levodopa]	1.33
NC(=O)c1cn(Cc2c(F)cccc2F)nn1 [Rufinamide]	1
C[C@H](Cn1cnc2c(N)ncnc21)OCP(=O)(O)O [Tenofovir]	1.12
Nc1cccc2c1C(=O)N(C1CCC(=O)NC1=O)C2=O (stereo not drawn) [Pomalidomide]	1.12
CCC1=C[C@@H]2CN(C1)Cc1c([nH]c3ccccc13)[C@@](C(=O)OC)(c1cc3c(cc1OC)N(C)[C@H]1[C@@](O)(C(=O)OC)[C@H](OC(C)=O)[C@]4(CC)C=CCN5CC[C@]31[C@@H]54)C2.O=C(O)[C@H](O)[C@@H](O)C(=O)O.O=C(O)[C@H](O)[C@@H](O)C(=O)O [Vinorelbine Tartrate]	0.805
CC(C)(Sc1cc(C(C)(C)C)c(O)c(C(C)(C)C)c1)Sc1cc(C(C)(C)C)c(O)c(C(C)(C)C)c1 [Probucol]	0.748
Cc1cn([C@H]2C=C[C@@H](CO)O2)c(=O)[nH]c1=O [Stavudine]	0.812
C[C@@](Cc1ccc(O)c(O)c1)(NN)C(=O)O.O [Carbidopa Hydrate]	1.55
CNCCC(Oc1ccc(C(F)(F)F)cc1)c1ccccc1.Cl (stereo not drawn) [Fluoxetine hydrochloride]	0.924
N[C@@H](CC(=O)O)C(=O)O [L-Aspartic acid]	0.451
Cl.CNCC\C=C1\c2ccccc2CCc2ccccc12 [Nortriptyline hydrochloride]	0.835
C[C@@H]1COCCN1c1cc(C2([S@](C)(=N)=O)CC2)nc(-c2ccnc3[nH]ccc23)n1 [Ceralasertib]	0.823
C[C@@H]1CCN(C(=O)CC#N)C[C@@H]1N(C)c1ncnc2[nH]ccc12 [Tofacitinib]	1.19
